Compound activity (PubChem BioAssay)
The full list was thinned out, with hits kept by preference.
PTHR1 agonist = agonists of human PTHR1 parathyroid hormone receptor. Q03431. actives 0.075% (n = 410,000). HEK293 GP2 PTHR1 cells, GloSensor cAMP luminescence, 1 h. Potency, µM (series often up to 115 µM), hits mostly activators; also: nearly all actives have a fitted effect of over 55% in size
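HEK-293-derived GP2 cells expressing PTHR1 and a GloSensor cAMP reporter, 3,000/well, plated overnight, given luciferin plus IBMX (each 0.5 mM as added) for 1 h at 37 °C, then compound for 1 h at 37 °C. Luminescence was read after 15 min at room temperature.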
RXFP1 agonist = activates the human relaxin receptor RXFP1; Q9HBX9; HEK293T-RXFP1 cAMP TR-FRET, 30 min; response scale: percent of porcine relaxin response, buffer zero; Potency, µM (top dose mostly 57.5 µM), actives largely listed as activators; actives 0.3% (n = 370,000); also: nearly all actives have a fitted effect of over 60% in size
Target sequence (Q9HBX9 whole entry, looked up): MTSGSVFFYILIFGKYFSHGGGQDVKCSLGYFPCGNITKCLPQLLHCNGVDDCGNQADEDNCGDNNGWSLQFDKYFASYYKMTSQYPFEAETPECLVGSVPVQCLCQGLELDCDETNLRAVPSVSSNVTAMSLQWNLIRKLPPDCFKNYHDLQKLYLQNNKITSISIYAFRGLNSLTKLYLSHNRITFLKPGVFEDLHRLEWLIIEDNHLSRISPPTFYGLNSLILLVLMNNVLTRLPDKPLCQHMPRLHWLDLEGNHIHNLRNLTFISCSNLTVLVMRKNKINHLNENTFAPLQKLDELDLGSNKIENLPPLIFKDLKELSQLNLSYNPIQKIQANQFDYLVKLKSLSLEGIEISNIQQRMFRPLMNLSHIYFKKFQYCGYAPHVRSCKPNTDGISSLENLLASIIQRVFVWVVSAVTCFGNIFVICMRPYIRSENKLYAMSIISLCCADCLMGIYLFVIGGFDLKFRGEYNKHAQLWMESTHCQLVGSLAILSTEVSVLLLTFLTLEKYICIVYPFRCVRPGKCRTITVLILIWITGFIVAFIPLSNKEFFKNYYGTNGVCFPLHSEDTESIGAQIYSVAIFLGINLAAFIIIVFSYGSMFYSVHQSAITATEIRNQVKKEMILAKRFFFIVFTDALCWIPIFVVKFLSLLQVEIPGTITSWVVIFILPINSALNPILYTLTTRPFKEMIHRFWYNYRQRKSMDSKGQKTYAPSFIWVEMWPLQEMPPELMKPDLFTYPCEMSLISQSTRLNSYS
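cAMP rise read by TR-FRET after 30 min, 37C compound exposure (up to 58 uM) in RXFP1-transfected HEK293 cells with Ro 20174 present. EC50 from Hill-equation fits, with 29 nM porcine relaxin as 100% and buffer as basal.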
RXFP1 antagonist = RXFP1 (human) relaxin receptor antagonism; activity change, negative = inhibition, % at 57.5 µM; Q9HBX9; actives 0.59% (n = 350,000); HEK293-RXFP1, relaxin-stimulated cAMP HTRF, 30 min; active compounds read low; AID 1259400;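 active = activity change of -60% or lower, but not beyond a set lower limit; inconclusive = change between -60% and -40%, or beyond the set limit; inactive = change above -40%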
TSHR antagonist = human thyrotropin receptor antagonism; AID 504810; P16473; activity change, negative = inhibition, % at 11.5 µM; TSHR-expressing cells, TSH-stimulated cAMP HTRF, 2 h; active compounds read low; actives 0.2% (n = 330,000);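 active = activity change below a set negative limit, meaning inhibition stronger than a set level, cut at about -70% in these data; inconclusive = activity change between two set negative limits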
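Inhibition of cAMP made by TSHR-expressing cells under TSH stimulation (4nM final, EC80; 2 h, 37 deg C) is quantified with a one-step lysis HTRF kit, anti-cAMP cryptate versus cAMP-d2.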
NPSR antag = blocks cAMP signaling of the human neuropeptide S receptor; Q6W5P4; Potency, µM (top dose mostly 38.3 µM), usual class: inhibitors; AID 1461; actives 1% (n = 220,000); CHO-NPSR cells, cAMP TR-FRET, antagonist mode; also: nearly all actives have a fitted effect of over 50% in size
HEK293 tox = cytotoxicity in counter-screen for GLP-1R inverse agonists. HEK293 cAMP-luciferase reporter cells, luminescence, 24 h. Potency, µM (top dose mostly 38.3 µM), most hits filed as inhibitors. actives 0.13% (n = 410,000);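 also: loss of luciferase light is scored as toxicity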
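Quantitative HTS format, 1536 wells, 200 cells/uL seeded. Compounds: 23 nL, 24 h, 37 °C. Detection: luciferase reagent, luminescence at 12 min RT; decreased signal taken as cytotoxic.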
Large screens that a line does not name were inactive; ! = not confirmed by another sample. Unless noted, calls follow the shape of the dose curve; as a rule, active = well fitted curve in the direction sought with a large enough effect; inconclusive = small, poorly fitted or top-dose-only effect, or another doubt; inactive = no such curve, though single readings can be large; an effect the other way counts as inactive or inconclusive.

CCC(C)C(C)(COC(N)=O)COC(N)=O (configuration not stated)	none (no result: PTHR1 agonist, RXFP1 agonist, TSHR antagonist, NPSR antag, HEK293 tox)
COC(COC(N)=O)C1=C(N2CC2)C(=O)C(C)=C(N2CC2)C1=O (configuration not stated)	HEK293 tox inconclusive (no result: RXFP1 agonist, TSHR antagonist, NPSR antag)
COc1ccc2sc(-c3ccc(SC)cc3)c(-c3ccc(O)cc3)c2c1	HEK293 tox inconclusive (no result: RXFP1 agonist, RXFP1 antagonist, NPSR antag)
Cc1ccc(/C=C2/C(=O)NC(=O)N(CCc3ccc(F)cc3)C2=O)o1	RXFP1 antagonist -73, NPSR antag inconclusive
O=C1OCc2cc(N=Nc3c(O)[nH]c(=O)[nH]c3=O)ccc21	RXFP1 agonist 10µM
CC[N+]1(CC)CCC(OC(=O)C(O)(c2ccccc2)c2ccccc2)C1 (configuration not stated)	none (no result: PTHR1 agonist, RXFP1 agonist, TSHR antagonist, NPSR antag, HEK293 tox)
CCN1/C(=C\C=C\C2=[N+](CC)c3ccccc3C2(C)C)C(C)(C)c2ccccc21	RXFP1 antagonist -73, TSHR antagonist inconclusive, NPSR antag 16µM, HEK293 tox inconclusive
CCN(CC)c1ccc(/C=C/[N+](=O)[O-])cc1	none
COc1nn(CSP(=S)(OC)OC)c(=O)s1	none (no result: PTHR1 agonist, RXFP1 agonist, TSHR antagonist, NPSR antag, HEK293 tox)
Cc1ccc(C(=O)Nc2ccncc2)cc1S(=O)(=O)N1CCCCC1	none (no result: RXFP1 agonist, TSHR antagonist, NPSR antag)
O=C(Nc1nc2c(s1)CCCCCC2)Nc1ccc(F)cc1F	none (no result: TSHR antagonist, NPSR antag)
O=C(Nc1ccn(CCCNCC(c2ccccc2)c2ccccc2)c(=O)n1)OCc1ccccc1	HEK293 tox inconclusive (no result: RXFP1 agonist, TSHR antagonist, NPSR antag)
Cc1c(C(=O)NCc2cccc(C(F)(F)F)c2)sc(=O)n1Cc1ccc(C(=O)N(C)C)cc1	none (no result: RXFP1 agonist, RXFP1 antagonist, TSHR antagonist, NPSR antag)
CC1=C(N2CC2)C(=O)C(CO)=C(N2CC2)C1=O	HEK293 tox 0.79µM (no result: RXFP1 agonist, TSHR antagonist, NPSR antag)
C[C@@H]1O[C@@H](O[C@H]2C[C@@H](O)[C@]3(CO)[C@H]4[C@H](O)C[C@]5(C)[C@@H](C6COC(=O)C6)CC[C@]5(O)[C@@H]4CC[C@]3(O)C2)[C@H](O)[C@H](O)[C@H]1O (some centres not stated)	TSHR antagonist inconclusive (no result: RXFP1 antagonist)
CC(Cc1ccccc1)NCCCCl (configuration not stated)	none (no result: PTHR1 agonist, RXFP1 agonist, TSHR antagonist, NPSR antag, HEK293 tox)
NC1=C(Br)C(=O)c2ncccc2C1=O	HEK293 tox 4µM (no result: RXFP1 agonist, TSHR antagonist, NPSR antag)
O=C1Nc2ccc(Br)cc2/C1=C/C(=O)c1ccc2c(c1)OCO2	RXFP1 antagonist -84, NPSR antag inconclusive, HEK293 tox inconclusive
CS(=O)(=O)c1ccc(C(=O)OCC(=O)NCc2cccs2)cc1[N+](=O)[O-]	RXFP1 antagonist -101, TSHR antagonist inconclusive, HEK293 tox inconclusive (no result: RXFP1 agonist, NPSR antag)
CC(C)c1ccc(N=Nc2c(O)[nH]c(=O)[nH]c2=O)cc1	none
CO/C=C(/C(=O)OC)c1ccccc1Oc1cc(Oc2ccccc2C#N)ncn1	none (no result: PTHR1 agonist, RXFP1 agonist, TSHR antagonist, NPSR antag, HEK293 tox)
COC(=O)c1ccc(N2CCN(C)CC2)c([N+](=O)[O-])c1	none
O=c1[nH]c(O)c(N=Nc2ccc([N+](=O)[O-])cc2)c(=O)[nH]1	RXFP1 agonist 14µM
OC(COCc1ccc(Cl)cc1)CN1CC=C(c2ccccc2)CC1 (configuration not stated)	RXFP1 antagonist -61!, HEK293 tox inconclusive
N#CC(C#N)=NNc1ccc([N+](=O)[O-])cc1	TSHR antagonist -76, NPSR antag 4µM, HEK293 tox inconclusive
Oc1ccc(N=Nc2nc(-c3ccccc3)c(-c3ccccc3)[nH]2)cc1	NPSR antag inconclusive, HEK293 tox 10µM
CCCCCCCCCCCCCCCC[n+]1ccc(/C=N/O)cc1	NPSR antag 5µM, HEK293 tox inconclusive
COc1ccc(C(C)=O)cc1CSc1nc(NCc2ccccc2)c2ccccc2n1	HEK293 tox inconclusive (no result: TSHR antagonist, NPSR antag)
CCOC(=O)[C@]12Cc3cc(C)ccc3[C@H]1N(Cc1ccccc1)C(=O)c1ccccc12	none (no result: RXFP1 agonist, RXFP1 antagonist, TSHR antagonist, NPSR antag)
OC(CN1CC=C(c2ccccc2)CC1)c1ccccc1 (configuration not stated)	none (no result: NPSR antag)
COc1cc(/C=C/C(=O)c2c(O)n(CCc3ccccc3)c(=O)[nH]c2=O)ccc1O	NPSR antag 10µM
CN1CCN(CCCN2c3ccccc3Sc3ccc(C(F)(F)F)cc32)CC1	RXFP1 antagonist -65!, NPSR antag inconclusive, HEK293 tox inconclusive
COCCCn1c(N)c(C(=O)NCCC(C)C)c2nc3ccccc3nc21	NPSR antag 10µM
O=C(/C=C/c1ccccc1)c1c(O)n(CCc2ccccc2)c(=O)[nH]c1=O	NPSR antag 13µM
CCC1C=CC=CC[C@H](C)[C@@H](O)[C@](C)(O)C(=O)[C@@H](C)[C@H](O)[C@@H](C)C(=O)[C@H](C)[C@@H](O)[C@H](C)C=CC(=O)OC2[C@@H](C)C(CC1)OC1(CC[C@@H](C)C(C[C@H](C)O)O1)[C@@H]2C (some centres not stated)	TSHR antagonist -80 (no result: PTHR1 agonist, RXFP1 antagonist, NPSR antag, HEK293 tox)
CC(C)c1ccc(N2C(=O)NC(=O)/C(=C\C=C\c3ccco3)C2=O)cc1	RXFP1 antagonist inconclusive, NPSR antag 4µM, HEK293 tox inconclusive
O=C1NC(=O)N(Cc2ccccc2)C(=O)/C1=C/C=C/c1ccco1	RXFP1 antagonist inconclusive, NPSR antag inconclusive, HEK293 tox inconclusive
CC[C@@]1(c2ccccc2OC)ON(c2ccccc2C(F)(F)F)C1=O	none (no result: RXFP1 antagonist, NPSR antag)
CC1=C(C)/C(=N\OS(=O)(=O)c2ccccc2)C=CC1=O	RXFP1 antagonist -114, NPSR antag 5µM, HEK293 tox inconclusive
COc1ccc(C(=O)/C(C#N)=N/Nc2ccc([N+](=O)[O-])cc2)cc1	HEK293 tox inconclusive
C[C@@H]1O[C@@H](O[C@H]2C[C@@H](O)[C@]3(CO)[C@@H]4C(CC[C@]3(O)C2)[C@@]2(O)CC[C@H]([C@@H]3COC(=O)C3)[C@@]2(C)C[C@H]4O)[C@H](O)[C@H](O)[C@H]1O (some centres not stated)	none (no result: PTHR1 agonist, RXFP1 agonist, RXFP1 antagonist, NPSR antag, HEK293 tox)
CCOC(=O)CS(=O)(=O)c1nc(-c2ccc(F)cc2)cc(C(F)(F)F)n1	RXFP1 antagonist -80, NPSR antag inconclusive, HEK293 tox inconclusive
O=C(/C=C/c1ccc2c(c1)OCO2)c1c(O)n(CCc2ccccc2)c(=O)[nH]c1=O	NPSR antag inconclusive
C[C@@H]1O[C@@H](O[C@@H]2C=C3CC[C@@H]4C(CC[C@]5(C)[C@@H](c6ccc(=O)oc6)CC[C@]45O)[C@@]3(C)CC2)[C@H](O)[C@H](O)[C@H]1O (some centres not stated)	TSHR antagonist -78 (no result: RXFP1 antagonist, NPSR antag)
CCCCCCCSc1cc(OC)c(CCNC)cc1OC	RXFP1 antagonist -70, NPSR antag inconclusive, HEK293 tox inconclusive
Cc1ccccc1CN1C(=O)C(C)N=C(c2ccccc2)c2ccccc21 (configuration not stated)	RXFP1 antagonist -70 (no result: TSHR antagonist, NPSR antag)
